Potency data for 106 molecules are collected here from PubChem BioAssay AID2551 (National Center for Advancing Translational Sciences (NCATS), 2010).

Values joined by “and” are separate entries in the source; they are usually repeats but may differ in a detail not shown here. Identical values can stand only once. Screen size: about 310,000 compounds; about 17,000 (5.5%) were called active. Entries that show only a call come without a potency. Not shown: some 11% with an inconclusive outcome. Calls follow the shape of the dose curve; as a rule, active = well fitted inhibition curve with a large enough effect; inconclusive = small, poorly fitted or top-dose-only effect, or effect the other way; inactive = no such curve, though single readings can be large or run the other way. Many of the other results were omitted from the sample, so actives are more common in it than they were.
Potency is read from the fitted curve at half-maximal effect.

The target of the assay is Nuclear receptor ROR-gamma (Mus musculus) (UniProt P51450). The assay is described as follows: qHTS for inhibitors of ROR gamma transcriptional activity. Also: nearly all actives have a fitted effect of over 60% in size. To be noted: Drosophila S2 Gal4-RORgamma UAS-luciferase reporter, 20 h; series mostly up to 53.6 µM. An excerpt: NIH Molecular Libraries Probe Production Network [MLPCN] NIH Chemical Genomics Center [NCGC] MLPCN Grant: R03 DA026211-01 Assay Provider: Dan Littman, New York University Assay Overview: The retinoic acid-related orphan receptor (ROR) gamma is a transcription factor that has a central role in the differentiation of Th17 cells, a subset of T helper cells that secrete the inflammatory cytokines IL-17, IL-17F, and IL-22. Th17 cells have been implicated in graft versus host disease, autoimmune disease and asthma. ROR gamma is induced in naive T helper cells in the presence of TGF-beta combined with IL-6, IL-21, or IL-23, and thereafter directs the expression of the Th17 lineage cytokines. To study the mechanism of action of ROR gamma, an insect cell-based assay was screened. This Drosophila Schneider cell line was stably transfected with two vectors: a gene expressing a fusion of the Gal4 DNA binding domain and ROR gamma transactivation domain under the control of the metallothionine promoter and a Photinus luciferase reporter regulated by the Gal4 binding site enhancer, UAS. […] Small molecule inhibitors of ROR gamma activity are detected by a decrease in luciferase reporter activity.
Nuclear receptor ROR-gamma (Mus musculus), sequence (P51450 whole entry, looked up, the tested form may be a part): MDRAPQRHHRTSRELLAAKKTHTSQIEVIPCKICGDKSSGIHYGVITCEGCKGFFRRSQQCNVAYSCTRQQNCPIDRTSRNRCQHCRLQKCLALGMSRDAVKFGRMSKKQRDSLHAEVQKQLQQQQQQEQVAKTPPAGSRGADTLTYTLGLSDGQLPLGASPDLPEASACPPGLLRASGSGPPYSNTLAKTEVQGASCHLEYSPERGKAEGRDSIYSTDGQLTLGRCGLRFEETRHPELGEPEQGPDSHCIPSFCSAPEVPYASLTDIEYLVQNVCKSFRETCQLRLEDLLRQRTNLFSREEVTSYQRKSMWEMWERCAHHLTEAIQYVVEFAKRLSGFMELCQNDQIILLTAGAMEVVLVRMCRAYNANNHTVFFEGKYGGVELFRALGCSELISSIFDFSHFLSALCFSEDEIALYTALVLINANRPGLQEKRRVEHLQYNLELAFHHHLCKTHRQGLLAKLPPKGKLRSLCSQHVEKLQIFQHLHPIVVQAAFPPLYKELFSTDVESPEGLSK
Assay Protocol Summary: For screening, 600 cells in 4 uL/well were dispensed into white solid 1536-well plates (Grenier) using a solenoid-based dispenser. Following transfer of 23 nL compound or DMSO vehicle by a pin tool, the plates were incubated 1 hr at ambient temperature, and 1 uL/well copper sulfate (700 uM final concentration) was added. The plates were centrifuged 15 s at 1000 RPM and incubated 20 hr at ambient temperature. After addition of 1.5 uL Photinus luciferase detection reagent, the plates were incubated 10 min at ambient temperature and then read by an ViewLux (Perkin Elmer) to detect luminescence. Keywords: NIH Roadmap, MLPCN, MLI, MLSMR, qHTS, NCGC, qHTS, nuclear hormone receptor, retinoic acid-related orphan receptor, ROR gamma
Turning to `CC(C)(C)n1nnnc1C(c1ccccc1F)N1CCN(C(=O)c2ccco2)CC1` (stereo unspecified), the Potency result is “inactive”.
The same measure for `O=C(c1c(F)cccc1F)N1CCN(c2ncc(Br)cn2)CC1`: “inactive”; for `CC1CCN(C(=O)c2ccccc2NC(=O)Cc2ccccc2)CC1`: “inactive”; for `O=C(N/N=C/c1c[nH]c2ccccc12)c1cc2ccccc2o1`: “inactive”.
In the case of `CC(C)(C)c1ccc(SCCc2ccncc2)cc1`, the Potency entry is “inactive”.
As for `Cc1cccc(C(=O)OCC(=O)NCC(C)C)c1O`, the Potency entry was “inactive”.
Regarding `COc1ccc(S(=O)(=O)N(CC(=O)N/N=C/c2ccccc2C(=O)O)c2ccccc2OC)cc1`, the Potency entry is “inactive”.
The result for `CC(=O)c1c(N2CCN(c3ccc(F)cc3)CC2)nc(=S)n(-c2ccccc2)c1C` reads 14.1 µM (active); that for `COCc1nnc(NC(=O)c2ccc3c(c2)OCO3)s1`, “inactive”.
The same measure for `CCCCOC(=O)c1ccc(N2C(=O)CC(N3CCN(C/C=C/c4ccccc4)CC3)C2=O)cc1` (stereo unspecified): “inactive”.
For `Cc1cccc(C(=O)O)c1`, the Potency entry was “inactive”.
The same measure for `Cc1cccc(/C(N)=N/OC(=O)c2ccccc2Cl)c1`: 0.251 µM (active); for `O=C1/C(=C/c2ccc3c(c2)OCO3)Oc2cc(OCC(=O)N3CC(O)C[C@H]3C(=O)O)ccc21` (stereo partly specified): “inactive”; for `CC(C)(C)c1cc(C(=O)N/N=C/c2ccc([N+](=O)[O-])s2)n[nH]1`: “inactive”.
The result for `COc1ccc(NC(=O)CNC(=O)Cc2ccccc2)cc1OC` reads “inactive”; that for `COc1ccc(-c2nnc(SCC(=O)NC3CCCCC3)o2)cc1OC`, “inactive”.
Turning to `COCCCNC(=O)Cn1cc(/C=C(\C#N)C(=O)N2CCN(c3ccccc3)CC2)c2ccccc21`, the Potency entry was “inactive”.
The same measure for `Cc1ccc2sc(N(CCN(C)C)C(=O)/C=C/c3cccs3)nc2c1C`: “inactive”; for `COc1cc2cc(C(=O)N/N=C/c3cccc(OC)c3OC)[nH]c2cc1OC`: “inactive”; for `COc1ccc(CN2CN(C3CCCC3)CSC2=S)cc1`: 7.94 µM (active).
Take `CCC1=Nc2cc(C(=O)NCCN3CCCC3)ccc2Sc2ccc(C)cc21`: the Potency result is “inactive”.
The result for `CC1(C(=O)N/N=C/c2cc3c(cc2Br)OCO3)CC1(Br)Br` (stereo unspecified) reads “inactive”; that for `Cn1nnc(NC(=O)CSc2ncn[nH]2)n1`, “inactive”.
Regarding `Cc1ccccc1C(=O)OC1OC(=O)C(Cl)=C1Nc1ccccc1` (stereo unspecified), the Potency was 11.2 µM (active).
The result for `Cc1ccc(NS(=O)(=O)c2ccc(-c3coc(C)n3)cc2)c(C)c1` reads “inactive”.
The same measure for `CC1(c2ccc3ccccc3c2)NC(=O)N(CC(N)=O)C1=O` (stereo unspecified): “inactive”; for `Cc1ccc(N(NC(=O)C(C)(C)O)C(=O)c2ccccc2)cc1C`: “inactive”.
The result for `Nc1ccc(C(=O)Nc2ccccc2N)cc1` reads “inactive”.
Take `C=CCn1cnc2scc(-c3ccccc3)c2c1=O`: the Potency result is “inactive”.
The result for `CC1=NN(C(=O)c2ccccc2Br)C(O)(c2cccnc2)C1` (stereo unspecified) reads 5.62 µM (active).
With `O=C(CNC(=O)[C@@H]1Cc2ccccc2CN1)NC1CCCCC1`, the Potency result was “inactive”.
The same measure for `CC(=O)c1ccc(Oc2cc(C)nc(-n3nc(C)cc3C)n2)cc1`: 14.1 µM (active); for `CC(Oc1ccccc1[N+](=O)[O-])C(=O)N/N=C/c1ccoc1` (stereo unspecified): “inactive”; for `O=c1ccc2cc(S(=O)(=O)NCCCc3ccccc3)ccc2[nH]1`: “inactive”.
The result for `Cc1cnc(NC(=O)c2ccc(Cl)nc2)s1` reads 15.8 µM (active).
The same measure for `CC1=CC(C)(C)Nc2ccc(OC(=O)C(Cc3ccccc3)N3C(=O)C4CCCCC4C3=O)cc21` (stereo unspecified): “inactive”.
`O=C(COC(=O)c1ccc(F)cc1)NCCCc1ccccc1`: the Potency entry is “inactive”.
The same measure for `COc1ccc(C(=O)Nc2c(Cl)cc(Cl)cc2C(=O)N2CCC(C)CC2)cc1`: “inactive”; for `O=C(Nc1cccc(NC(=O)c2ccc(Br)cc2)c1)c1ccccc1`: “inactive”; for `COc1ccccc1OCCNC(=O)CCNC(=O)c1ccccc1Cl`: “inactive”.
The same measure for `Cc1cc(C)c(OCC(=O)N(Cc2cccs2)C2CCS(=O)(=O)C2)c(C)c1` (stereo unspecified): “inactive”; for `O=C(Nc1cccc(C(F)(F)F)c1)c1cc(Br)cc(Br)c1O`: 5.01 µM (active).
The same measure for `O=C(CCCN1CCc2[nH]c3ccc(F)cc3c2C1)c1ccc(F)cc1`: “inactive”.
As for `O=C(NCCc1ccccc1)C1CC1`, the Potency result is “inactive”.
As for `Cc1cnc(NC(=O)CSc2nnc(C)s2)s1`, the Potency entry is “inactive”.
Regarding `COc1ccccc1N1CCN(C(=O)c2cc(=O)c3cc(C)cc(C)c3o2)CC1`, the Potency entry is “inactive”.
For the molecule `O=C(NCc1nnc(SCC(=O)N2CCCCCC2)o1)c1ccc(F)cc1`, the Potency result is “inactive”.
The result for `O=[N+]([O-])c1ccccc1S(=O)(=O)Nc1cccc2cccnc12` reads 501 nM (active) and 708 nM (active).
The same measure for `COc1cc(NC(=S)N2CCCC(C)C2)cc(OC)c1OC` (stereo unspecified): “inactive”.
As for `Cc1cccc(NC(=O)C2CCCN(C(=O)NCc3ccccc3)C2)c1C` (stereo unspecified), the Potency entry is “inactive”.
The same measure for `CCN(c1cccc(C)c1)S(=O)(=O)c1ccc(-c2coc(C)n2)cc1`: “inactive”; for `C=C(C)COc1ccc(-c2n[nH]c(C)c2-c2ccccc2OC)c(O)c1`: 14.1 µM (active).
Regarding `Cc1nn2c(NCCN(C)C)c3c(nc2c1-c1ccccc1)CCC3`, the Potency was 0.141 µM (active).
The result for `COc1ccc(C(=O)NC(C)Cn2nc(C)cc2C)cc1OC1CCN(C(C)=O)CC1` (stereo unspecified) reads “inactive”.
The same measure for `Cc1ccc(C)c(NC(=O)NNC(=O)c2ccc3ccccc3c2O)c1`: “inactive”; for `CC(C)[C@@H](NC(=O)OC(C)(C)C)C(=O)NCC1CCC(C(=O)N[C@@H](Cc2ccccc2)C(=O)O)CC1` (stereo partly specified): “inactive”; for `Cc1cc(C)n(CC(O)COc2ccc(C(C)(C)C)cc2)n1` (stereo unspecified): “inactive”.
The result for `COc1cccc(/C=C2\Sc3ccc(C(=O)NCC4CCCO4)cc3N(C)C2=O)c1` (stereo unspecified) reads “inactive”; that for `O=C(Nc1ccc(Cl)cn1)c1ccc2c(c1)OCCO2`, 8.91 µM (active); that for `CN(C)CCCN(C(=O)COc1ccccc1)c1nc2c(Cl)cccc2s1`, “inactive”.
In the case of `O=C(NC(=S)Nc1ccc(S(=O)(=O)Nc2ncccn2)cc1)c1cccc(Br)c1`, the Potency entry is “inactive”.
The result for `COC(=O)c1cc(CNC(=O)CC(C)c2ccccc2)ccc1OC` (stereo unspecified) reads “inactive”; that for `CNC(=S)N1N=C(c2ccccc2)CC1c1ccc(Br)cc1` (stereo unspecified), 11.2 µM (active).
The result for `CN(CC(=O)Nc1c(Cl)cccc1Cl)C(=O)CNC(=O)C1CCCCC1` reads “inactive”; that for `CCOC(=O)Cn1c(SC)nc2sc3c(c2c1=O)CC(C)(C)OC3`, “inactive”; that for `COc1ccc(-c2nc3ccccc3c(=O)n2CCc2ccc(O)cc2)cc1`, “inactive”.
The same measure for `COc1ccc(CN2CC(C(=O)NC3CCCCC3)CC2=O)cc1` (stereo unspecified): “inactive”; for `O=[N+]([O-])c1c(NCCO)cc(Sc2nc3ccccc3s2)c2nonc12`: 2.82 µM (active).
With `O=C(O)c1ccc2c(c1)C(=O)N(c1ccc(/C=C/C(=O)c3ccccc3)cc1)C2=O`, the Potency entry is “inactive”.
Regarding `CCC(C)C(NC(=O)C1CCC(=O)N1C(=O)OCc1ccccc1)C(=O)NC(C(=O)N1CCCC1C(N)=O)C(C)CC` (stereo unspecified), the Potency result was “inactive”.
The result for `COc1ccc(C(=O)NNC(=S)NC(=O)c2ccccc2)cc1` reads 4.47 µM (active); that for `CCOC(=O)N1CCN(Cc2nnc(-c3ccccc3Cl)o2)CC1`, “inactive”.
The same measure for `O=C(CN1CCCC1)Nc1sc2c(c1C(=O)Nc1ccccc1)CCCC2`: 5.01 µM (active).
For the molecule `O=C1NC(c2cccc(Cl)c2)Nc2ccccc21` (stereo unspecified), the Potency entry is “inactive”.
Turning to `Nc1cc(N)nc(SCc2ccc(Cl)cc2)n1`, the Potency entry is “inactive”.
Regarding `CCCCN1CCNC1=S`, the Potency is 12.6 µM (active).
The result for `COCCNC(=O)CSc1nc2sccc2c(=O)n1-c1ccccc1` reads “inactive”.
The same measure for `O=C(NCCc1ccccc1Cl)C1CCC(=O)N(CCCc2ccccc2)C1` (stereo unspecified): “inactive”; for `Cc1ccc(NC(=O)CSc2nn3c(=O)c(C)nnc3s2)cc1Cl`: “inactive”; for `COc1cc2ccccc2cc1C(=O)N(CCN(C)C)c1nc2c(F)cccc2s1`: “inactive”.
The same measure for `CC(=O)Nc1ccc(NC(=O)C2CCCN(S(=O)(=O)c3ccc(Cl)cc3)C2)cc1` (stereo unspecified): “inactive”; for `Cc1cc(=O)oc2cc(OC(C)C(=O)NCCc3ccc(S(N)(=O)=O)cc3)ccc12` (stereo unspecified): “inactive”; for `CC(C)CC(=O)N1CCN(Cc2cccc(Cl)c2)CC1`: “inactive”.
With `CCCNC(=O)c1ccc(N2CCC3(CC2)CC(c2ccc(Cl)cc2)=NO3)c([N+](=O)[O-])c1`, the Potency result is “inactive”.
As for `O=C(NCc1cc(F)cc(C(F)(F)F)c1)C1CCC(=O)N(C2CCCC2)C1` (stereo unspecified), the Potency result is “inactive”.
The result for `O=C(Nc1ccc(C(=O)O)cc1)/C(=C\c1ccccc1)NC(=O)c1ccc(Br)cc1` reads “inactive”; that for `O=C(NC1CC1)c1cccc(Br)c1`, “inactive”.
For `CN(c1ccccc1)S(=O)(=O)c1cc(C(=O)OCC(=O)N2CCN(C(=O)c3ccco3)CC2)ccc1Cl`, the Potency result is “inactive”.
The same measure for `CCOc1ccc2c(c1)c(=O)c(S(=O)(=O)c1ccc(C)cc1)cn2CC`: “inactive”; for `CC(=O)N1c2ccc(S(=O)(=O)N3CCCC(C(=O)Nc4cccc(Cl)c4)C3)cc2CC1C` (stereo unspecified): “inactive”.
The same measure for `CCCN1CNC(=S)N(CCc2ccccc2)C1`: 3.98 µM (active); for `Cc1ccc(C(=O)NCCNC(=O)c2cnccn2)cc1`: “inactive”.
As to `CN(c1ccccc1)S(=O)(=O)c1cc(C(=O)Nc2nc3ccccc3[nH]2)ccc1Cl`, the Potency is 2.82 µM (active).
The result for `Cn1c(C(=O)N2CCCC(C(=O)NCc3ccccc3)C2)cc2sccc21` (stereo unspecified) reads “inactive”; that for `O=C(CCN1C(=O)[C@H]2CC=CC[C@H]2C1=O)NCc1nc(-c2ccccc2)no1`, “inactive”.
Turning to `CC(=O)c1ccc(NC(=O)c2ccc(-n3cncn3)c([N+](=O)[O-])c2)cc1`, the Potency result was “inactive”.
The result for `O=C(O)CCCCCCCCc1cn(CN2C(=O)c3ccccc3C2=O)nn1` reads “inactive”.
The result for `CCn1c(=N)n(CC(=O)c2cccc(OC)c2)c2ccccc21` reads 6.31 µM (active); that for `Cc1nc(COc2cc3oc(=O)cc(C)c3cc2Cl)cs1`, “inactive”.
Regarding `COc1cc(/C=C/CO)cc(OC)c1O[C@@H]1O[C@H](CO)[C@@H](O)[C@H](O)[C@H]1O`, the Potency entry was “inactive”.
The result for `COCCCN1C(=O)c2ccc(C(=O)OCC(=O)NCc3ccccc3OC)cc2C1=O` reads “inactive”; that for `CC(C)(C)c1cc[n+](-c2[nH]c(=O)sc2/C=N/N=C(\[O-])c2ccccc2)cc1`, “inactive”; that for `COC(=O)c1nc(NC(=O)c2ccccc2)n[nH]1`, “inactive”.
The same measure for `O=C(N/N=C/c1ccc(OC(=O)c2ccccc2Cl)cc1)c1ccc(O)cc1`: “inactive”; for `CN(C)S(=O)(=O)c1cccc(NC(=S)N/N=C/C(=O)c2ccccc2)c1`: “inactive”; for `COc1ccc(CNC(=O)CCN2C(=O)c3ccccc3C2=O)cc1`: “inactive”.
